The values that follow come from PubChem BioAssay.

The nature of assay [1]: small molecules captured by biotinylated probe aFSTL3 – biochemical, small-molecule microarray, fluorescence 635/667, stem cell growth factor project, primary screen (AID 1064).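 Further: measures binding of the biotinylated anti-FSTL3 antibody to printed compounds.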 Conditions: higher = more signal.
A short description of assay [2]: binders from COS7 lysate, DM2A8 probe, primary screen, torsin A project, cell lysate, small-molecule microarray, fluorescence 635/667 (AID 1065). Conditions: higher = more signal, COS7 lysate expressing mutant human TOR1A.
A short description of assay [3]: small molecules captured by biotinylated probe aFGF2 – biochemical, small-molecule microarray, fluorescence 635/667, stem cell growth factor project, primary screen (AID 1067).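 Further: measures binding of biotinylated aFGF2 protein to printed compounds on slides; z-score merges feature fluorescence and signal-to-noise across triplicate slides.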 To be noted: higher = more signal.
Assay [4] is described as follows: small molecules captured by biotinylated probe aFGF10 – biochemical, small-molecule microarray, fluorescence 635/667, stem cell growth factor project, primary screen (AID 1071).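 Further: score merges 667 nm spot intensity and signal to noise from triplicate slides.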 To be noted: higher = more signal.
Assay [5] concerns the target Neurogenic locus notch homolog protein 2 (Homo sapiens) (UniProt Q04721). Kind of assay: small molecules binding Notch2 protein – biochemical, small-molecule microarray, 635 nm fluorescence, stem cell growth factors, primary screen (AID 1073). To be noted: higher = more signal.
In assay [6] the target is Pro-neuregulin-1, membrane-bound isoform (Homo sapiens) (UniProt Q02297). Kind of assay: small molecules binding neuregulin-1 protein – biochemical, small-molecule microarray, fluorescence 635/667, psychiatric disease protein project, primary screen (AID 1075).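 Further: score combines 667 nm spot fluorescence with signal to noise.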 Conditions: NRG1 binding, 635 nm fluorescence, higher = more signal.
For assay [7], the system named is Neuregulin-1 EGF-like domain. Kind of assay: small molecules binding NRG1 EGF domain – biochemical, small-molecule microarray, 635 nm fluorescence, primary screen (AID 1081).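 Further: binding of the protein to compounds printed on small-molecule microarray slides.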 Conditions: higher = more signal.
Assay [8] in a line: FRG1 expression reporter modulators in myotubes – cell-based, C2C12 myotubes, firefly/Renilla luciferase, luminescence, FRG1 inhibition for FSHD, primary screen (AID 1084). To be noted: FRG1 promoter luciferase, higher = more signal, called active from +8 up or from −8 down.
Assay [9] is described as follows: small molecules captured by biotinylated probe aFST – biochemical, small-molecule microarray, fluorescence 635/667, stem cell growth factor project, primary screen (AID 1086).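 Further: score merges 667 nm fluorescence with signal-to-noise of each printed compound spot.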 To be noted: higher = more signal.
Assay [10] in a line: binders of probe aHhip on microarray, primary screen, stem cell growth factor project, biochemical, small-molecule microarray, fluorescence 635/667 (AID 1087).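 Further: score merges spot fluorescence at 667nm with spot signal to noise ratio.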 To be noted: higher = more signal.
Assay [11] relates to PRMT1 (protein arginine N-methyltransferase 1). Kind of assay: small molecules binding arginine methyltransferase PRMT1 – biochemical, small-molecule microarray, 635 nm fluorescence, primary screen (AID 1088).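 Further: binding of Prmt1 protein to compounds spotted on small-molecule microarray slides.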 To be noted: higher = more signal.
Assay [12] is described as follows: growth effects on S. cerevisiae YJM789 – YJM789 clinical isolate, OD600, 24 h, basal, primary screen (AID 1089).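 Further: growth of clinical yeast isolate S. cerevisiae YJM 789 seeded 1000 cells per well; test concentration not given here.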 Conditions: higher = more signal, called active from +8 up or from −8 down.
Assay [13] can be described thus: S. pombe growth modifiers, basal conditions – strain 972, OD600, 24 h, no modulator, primary screen (AID 1090).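 Further: basal condition with compound alone and no growth modifier present; test concentration not given here.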 To be noted: S. pombe 972 growth, higher = more signal, called active from +8 up or from −8 down.
A short description of assay [14]: budding yeast growth modifiers under rapamycin – strain BY4716, OD600, 96 h, primary screen (AID 1091). Further: test concentration not given here. Conditions: S. cerevisiae BY4716 + rapamycin, higher = more signal, called active from +8 up or from −8 down.
Assay [15] deals with Torsin-1A-interacting protein 2 (Homo sapiens) (UniProt Q8NFQ8). Kind of assay: small molecules binding lysate-expressed LULL1 – cell lysate, human LULL1 lysate, 635/667 nm fluorescence, primary screen (AID 1092).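 Further: probe is lysate of COS7 cells overexpressing human LULL1; score merges per-feature 667 nm fluorescence with signal-to-noise.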 Conditions: small-molecule microarray, hLULL1 lysate binding, 635 nm fluorescence; higher = more signal.
A short description of assay [16]: optical density change of DRC41 E. coli – strain DRC41, OD650, 24 h, E. coli filamentation project, primary screen (AID 1093).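 Further: MC1000 strain lacking acrAB efflux and sulA so SOS filamentation is blocked; test concentration not given here.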 Conditions: E. coli DRC41 growth, higher = more signal, called active from +8 up or from −8 down.
A short description of assay [17]: probe aLefty2 binding to arrayed compounds – biochemical, biotinylated probe, 635/667 nm fluorescence, primary screen (AID 1094).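 Further: score merges spot fluorescence near 667 nm with spot signal-to-noise ratio.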 Conditions: small-molecule microarray, higher = more signal.
Assay [18] has as its system Noggin (protein binding on small-molecule microarray). Kind of assay: small molecules binding Noggin protein – biochemical, 635/667 nm fluorescence, primary screen (AID 1095).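 Further: score merges 667 nm feature fluorescence with signal to noise over triplicate slides.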 Conditions: 635 nm fluorescence, higher = more signal.
Assay [19] concerns the target Neurogenic locus notch homolog protein 3 (Homo sapiens) (UniProt Q9UM47). Kind of assay: small molecules binding NOTCH3 protein – biochemical, 635/667 nm fluorescence, primary screen (AID 1096). To be noted: small-molecule microarray, 635 nm fluorescence, higher = more signal.
A short description of assay [20]: probe aEGFR binding to arrayed compounds – biochemical, biotinylated probe, 635/667 nm fluorescence, primary screen (AID 1097).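 Further: probe is a biotinylated anti-EGFR antibody binding compounds printed on slides; score combines fluorescence near 667 nm and signal to noise of each spot.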 Conditions: small-molecule microarray, higher = more signal.

Molecules are shown by their SMILES. Calls of active or inactive are those of the source.

Neurogenic locus notch homolog protein 3 (Homo sapiens), sequence (Q9UM47 whole entry, looked up): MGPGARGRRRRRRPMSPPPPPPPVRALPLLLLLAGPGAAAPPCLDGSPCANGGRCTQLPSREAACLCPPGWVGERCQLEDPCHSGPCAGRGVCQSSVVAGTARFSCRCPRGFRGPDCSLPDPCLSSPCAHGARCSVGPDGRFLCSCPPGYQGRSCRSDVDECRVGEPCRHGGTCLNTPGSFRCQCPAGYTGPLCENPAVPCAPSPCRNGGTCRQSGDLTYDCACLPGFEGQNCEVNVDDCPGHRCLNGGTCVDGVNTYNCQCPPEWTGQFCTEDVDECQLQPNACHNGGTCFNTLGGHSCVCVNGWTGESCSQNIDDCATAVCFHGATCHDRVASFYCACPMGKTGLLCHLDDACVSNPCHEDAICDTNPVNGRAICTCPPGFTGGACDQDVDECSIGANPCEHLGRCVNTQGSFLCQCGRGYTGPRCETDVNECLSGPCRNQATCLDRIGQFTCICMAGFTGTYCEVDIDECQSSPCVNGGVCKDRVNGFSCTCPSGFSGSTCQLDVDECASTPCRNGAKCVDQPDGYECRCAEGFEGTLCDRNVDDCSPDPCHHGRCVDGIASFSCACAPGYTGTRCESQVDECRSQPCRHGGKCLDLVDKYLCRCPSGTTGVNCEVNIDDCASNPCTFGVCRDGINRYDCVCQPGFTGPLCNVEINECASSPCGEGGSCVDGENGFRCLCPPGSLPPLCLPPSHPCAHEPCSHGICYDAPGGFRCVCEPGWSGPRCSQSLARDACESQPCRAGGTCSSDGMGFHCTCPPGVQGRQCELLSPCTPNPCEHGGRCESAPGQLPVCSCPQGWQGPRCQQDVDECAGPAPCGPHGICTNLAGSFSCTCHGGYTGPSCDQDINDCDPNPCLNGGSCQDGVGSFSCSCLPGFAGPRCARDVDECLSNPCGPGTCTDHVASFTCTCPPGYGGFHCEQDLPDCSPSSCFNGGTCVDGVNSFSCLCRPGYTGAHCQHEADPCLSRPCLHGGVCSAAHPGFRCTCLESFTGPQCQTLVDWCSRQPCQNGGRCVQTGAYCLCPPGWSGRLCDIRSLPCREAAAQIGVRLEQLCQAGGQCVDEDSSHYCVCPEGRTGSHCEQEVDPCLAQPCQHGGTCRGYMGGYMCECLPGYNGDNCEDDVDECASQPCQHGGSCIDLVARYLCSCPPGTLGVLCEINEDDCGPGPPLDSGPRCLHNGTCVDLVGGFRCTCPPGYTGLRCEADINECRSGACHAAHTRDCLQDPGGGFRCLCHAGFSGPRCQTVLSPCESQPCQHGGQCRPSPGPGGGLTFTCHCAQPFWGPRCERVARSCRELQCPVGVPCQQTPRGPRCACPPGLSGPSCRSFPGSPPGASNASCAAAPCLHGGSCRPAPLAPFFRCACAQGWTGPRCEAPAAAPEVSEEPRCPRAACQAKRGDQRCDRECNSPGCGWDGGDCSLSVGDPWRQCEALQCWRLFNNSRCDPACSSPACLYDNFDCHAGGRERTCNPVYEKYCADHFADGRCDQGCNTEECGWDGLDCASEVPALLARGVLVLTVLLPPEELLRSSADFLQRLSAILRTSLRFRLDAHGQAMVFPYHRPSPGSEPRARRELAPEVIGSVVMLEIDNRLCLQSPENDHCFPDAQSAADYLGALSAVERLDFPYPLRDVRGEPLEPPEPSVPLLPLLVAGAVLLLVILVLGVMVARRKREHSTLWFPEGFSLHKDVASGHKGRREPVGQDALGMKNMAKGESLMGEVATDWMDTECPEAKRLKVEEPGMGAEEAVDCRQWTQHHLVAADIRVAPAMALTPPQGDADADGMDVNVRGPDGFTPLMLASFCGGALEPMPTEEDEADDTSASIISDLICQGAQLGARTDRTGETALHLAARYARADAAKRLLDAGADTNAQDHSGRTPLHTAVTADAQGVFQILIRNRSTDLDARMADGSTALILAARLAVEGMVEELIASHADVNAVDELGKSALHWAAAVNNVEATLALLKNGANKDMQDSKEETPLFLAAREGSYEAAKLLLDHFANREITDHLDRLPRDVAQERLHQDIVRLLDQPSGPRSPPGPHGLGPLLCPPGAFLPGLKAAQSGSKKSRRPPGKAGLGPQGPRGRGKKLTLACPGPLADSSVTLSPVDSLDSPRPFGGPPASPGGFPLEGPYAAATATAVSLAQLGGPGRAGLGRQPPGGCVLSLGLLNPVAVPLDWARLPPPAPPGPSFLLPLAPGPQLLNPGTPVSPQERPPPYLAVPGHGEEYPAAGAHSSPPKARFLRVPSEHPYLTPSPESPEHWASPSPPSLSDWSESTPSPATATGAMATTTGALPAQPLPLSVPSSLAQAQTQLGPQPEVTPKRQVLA
Torsin-1A-interacting protein 2 (Homo sapiens), sequence (Q8NFQ8 whole entry, looked up): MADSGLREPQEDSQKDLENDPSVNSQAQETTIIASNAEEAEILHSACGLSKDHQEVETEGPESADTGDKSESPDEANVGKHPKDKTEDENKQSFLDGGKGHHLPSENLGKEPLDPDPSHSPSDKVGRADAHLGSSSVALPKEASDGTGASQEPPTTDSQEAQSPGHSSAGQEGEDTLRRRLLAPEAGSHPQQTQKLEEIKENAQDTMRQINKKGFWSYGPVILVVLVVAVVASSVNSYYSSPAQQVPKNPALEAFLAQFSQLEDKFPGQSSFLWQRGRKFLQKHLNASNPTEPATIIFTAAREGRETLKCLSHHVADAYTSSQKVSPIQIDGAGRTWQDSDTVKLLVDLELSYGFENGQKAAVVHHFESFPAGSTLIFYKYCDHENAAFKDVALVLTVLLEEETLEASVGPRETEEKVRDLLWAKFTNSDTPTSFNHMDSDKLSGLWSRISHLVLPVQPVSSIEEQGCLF
Pro-neuregulin-1, membrane-bound isoform (Homo sapiens), sequence (Q02297 whole entry, looked up, the tested form may be a part, canonical isoform): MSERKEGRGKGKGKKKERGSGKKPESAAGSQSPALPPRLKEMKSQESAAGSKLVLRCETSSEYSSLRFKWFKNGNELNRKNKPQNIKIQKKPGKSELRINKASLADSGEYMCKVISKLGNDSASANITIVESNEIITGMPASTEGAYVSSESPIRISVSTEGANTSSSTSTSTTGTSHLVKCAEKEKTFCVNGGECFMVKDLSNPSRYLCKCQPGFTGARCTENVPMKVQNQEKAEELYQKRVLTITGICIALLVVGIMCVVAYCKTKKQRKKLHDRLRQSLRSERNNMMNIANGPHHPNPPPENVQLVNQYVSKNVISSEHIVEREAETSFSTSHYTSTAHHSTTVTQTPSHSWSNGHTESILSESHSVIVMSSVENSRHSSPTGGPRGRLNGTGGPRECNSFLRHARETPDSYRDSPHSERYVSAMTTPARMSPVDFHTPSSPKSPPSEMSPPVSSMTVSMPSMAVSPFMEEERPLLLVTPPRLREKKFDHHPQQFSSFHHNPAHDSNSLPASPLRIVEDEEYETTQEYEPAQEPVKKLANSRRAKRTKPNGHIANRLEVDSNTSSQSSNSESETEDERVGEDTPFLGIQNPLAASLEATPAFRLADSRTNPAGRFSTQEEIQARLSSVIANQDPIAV

Take `COC(=O)[C@]1(Cc2ccccc2N=[N+]=[N-])N=C(c2ccc(OCCCO)cc2)O[C@@H]1c1ccccc1N=[N+]=[N-]`: the composite z-score in assay [1] was -0.13; in [2], -0.126; in [3] it was -0.0512; in assay [4], -0.102; in assay [5], 0.374; in assay [6], 0.46. The composite z-score in assay [7] was 1.1; in assay [9] it was 0.197; in assay [10] it was -0.0994; in assay [11], 0.822; in [15], 0.59; in assay [17], -0.166. Also, the composite z-score was 0.347 in [18], 0.251 in assay [19] and -0.0656 in assay [20]. The z-score in assay [8] is 3.58 (inactive); in assay [12] it was 0.189 (inactive); in [13], -0.0643 (inactive); in assay [14], 14.9 (active); in [16] it was -0.962 (inactive).
For the compound `C=C(C(=O)CC[C@H](OC(C)=O)c1ccc(OCCO)cc1)C(C)C`, the composite z-score in assay [1] is -0.398; in assay [2], 0.194; in assay [3], -0.134; in [4], 0.991; in assay [5] it was 1.49; in assay [6], 0.0987. Moreover, the composite z-score in assay [7] was -0.108; in assay [9], 0.0745; in assay [10], 0.174; in assay [11], 1.19; in assay [15], 0.739; in [17], -0.212. Besides, the composite z-score in [18] was 1.22; in assay [19] it was 0.801; in assay [20], -0.156. Further, the z-score in assay [8] was -2.5 (inactive); in assay [12], -24.6 (active); in assay [13], -20.5 (active); in assay [14] it was -4.29 (inactive); in assay [16], 2.11 (inactive).
Take `CCCN1C(=O)[C@@]2(CCC(=O)OC(C)(C)C)N=C(c3ccc(OCCCO)cc3)O[C@H]2c2ccccc21`: the composite z-score is -0.0952 in assay [1]; 0.108 in assay [2]; -0.0243 in assay [3]; 0.102 in assay [4]; 0.312 in [5]; 0.0163 in [6]. Moreover, the composite z-score in [7] is 0.959; in assay [9], 0.0225; in assay [10], -0.191; in [11], 1.56; in assay [15], 2.64; in assay [17], 0.0272. The composite z-score in assay [18] is 1.82; in [19] it was 0.518; in assay [20], -0.0371. The z-score was -1.22 (inactive) in [8]; -1.25 (inactive) in [12]; -1.19 (inactive) in assay [13]; 1.51 (inactive) in assay [14]; 1.2 (inactive) in assay [16].
Take `C=C(CCCC)/C(=C/C[C@H](OC(C)=O)c1ccc(CO)o1)c1cnc2ccccc2c1`: the composite z-score in assay [1] is -0.472; in assay [2], 0.773; in assay [3] it was -0.0749; in assay [4], 1.14; in assay [5], 1.1; in [6], 0.963. The composite z-score is 1.26 in [7]; 0.13 in [9]; 0.0505 in assay [10]; 1.43 in assay [11]; 1.46 in assay [15]; -0.0998 in assay [17]. Moreover, the composite z-score in assay [18] was 1.12; in assay [19] it was 1.07; in [20], 0.0324. Besides, the z-score in assay [8] was 0.13 (inactive); in assay [12] it was -0.237 (inactive); in [13], -0.923 (inactive); in assay [14], 1.37 (inactive); in assay [16], 0.111 (inactive).
As to `C=CCC(OC(C)=O)[C@@H]1[C@@H](N(Cc2cc3ccccc3o2)C(=O)c2ccc(C)cc2)c2cc(OCCCO)ccc2N1C(=O)c1ccc2ccccc2c1` (stereo not given in full), the composite z-score is -0.0336 in assay [1]; 0.117 in assay [2]; -0.0785 in assay [3]; 0.339 in assay [4]; 0.112 in assay [5]; -0.189 in assay [6]. Moreover, the composite z-score in assay [7] was 0.38; in assay [9], -0.0921; in assay [10] it was -0.201; in [11], -0.21; in assay [15] it was 0.346; in assay [17], -0.0258. The composite z-score in [18] was 0.341; in assay [19], -0.0158; in [20] it was -0.0536. Moreover, the z-score in [8] is -2.76 (inactive); in assay [12], -0.44 (inactive); in assay [13], 0.116 (inactive); in assay [14] it was 0.0217 (inactive); in [16] it was 1.65 (inactive).
